PubChem BioAssay (NCI)
About 83,000 compounds went through this panel and 20% of them were active in at least one assay; those are over-represented in the sample as a whole.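 Plates (96-well) were seeded with cells, treated with compound at one concentration, and incubated for 48 hours before percent growth was determined.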 A number with no mark means an inactive call. Activity calls are given as the source filed them. How the source made its calls: active means growth percent below 10; inactive means the rest.

What follows are compounds tested on HL-60(TB) leukemia (assay: NCI-60 one-dose screen, 48 h (100 = growth as untreated, 0 = no growth, -100 = all killed)). Conditions: 10 µM unless noted.

| Compound | growth |
| --- | --- |
| COc1ccc(C2C3(C#N)C(N)=NC(=C(C#N)C#N)C23C#N)cc1OC (stereo not given) | 107% |
| Cc1cccc(NC(=O)CCc2ccc(N3C(N)=NC(N)=NC3(C)C)cc2)c1 | 20.1% |
| Cc1ccc(S(=O)(=O)n2cc(C(=O)C(=O)Nc3ccncc3)c3ccccc32)cc1 | 16.1% |
| Cn1c(N)c(N=Cc2ccccc2)c(=O)n(C)c1=O | 86.1% |
| Cc1ccc(NC2=CC(=O)C(=O)c3ccccc32)cc1 | 18.4% |
| COc1cc(OC)c(C(=O)/C=C/c2cccc(OC(C)=O)c2)cc1CC=C(C)C | 8.14% (active) |
| COc1ccc(/C=N/NC(=O)c2cccc3cc[nH]c23)cc1O | 10.1% |
| O=C(O)C1CCC(=O)N1C(=O)OCc1ccccc1 (stereo not given) | 84.1% |
| CN([N-]C(=O)CC(=O)[N-]N(C)C(=S)c1ccccc1)C(=S)c1ccccc1.[Cu+2] | -15.6% (active) |
| CCCCCCCCCCCCCCCCCC1=NC(C)(C)CN1C(C)(C)CO | -66.9% (active) |
| CCCCCCCCCCCCCCCCCCOc1ccccc1CC(=O)OCC[N+](CC)(CC)CC | -20.7% (active) |
| Cc1nc2sc(C(=O)Nc3cccc4ncccc34)c(N)c2cc1C(C)O (stereo not given) | 33% |
| COc1ccccc1NC(=O)c1ccc(/C=C/C(=O)c2nccn2C)cc1 | -9.45% (active) |
| COc1cc(OC)cc(-c2ccc(-c3ccc(C(=N)N)o3)o2)c1 | 4.66% (active) |
| C[n+]1ccc(CCc2c[nH]c3ccccc23)cc1 | 90.6% |
| CCCCCCCCCN1C(=O)/C(=c2\sc3n(c2=O)C2C(NN=3)N(CC)C(=O)N2CC)c2ccccc21 (stereo not given) | 84.1% |
| CCOC(=O)CC(C#N)(CC(=O)OCC)C(=O)OCC | 102% |
| CNC1=C([N+](=O)[O-])C(c2ccccc2O)C(C#N)=C(c2cccs2)O1 (stereo not given) | 75.1% |
| NC(=S)N/N=C\c1nccc2c(C(F)(F)F)cccc12 | -24.8% (active) |
| c1ccc(-c2cn3nc(-c4c[nH]c5ccccc45)sc3n2)cc1 | 95.1% |

| Compound | growth |
| --- | --- |
| C=C1C(=O)O[C@H]2[C@H]1CC/C(COC(=O)CCCCC(=O)OC/C1=C/CC[C@@]3(C)O[C@H]3[C@H]3OC(=O)C(=C)[C@@H]3CC1)=C\CC[C@@]1(C)O[C@@H]21 | 2.37% (active) |
| CC/C=C\C/C=C\C[C@H]1C/C=C2/C(=O)C=C[C@H]2C/C=C\CCC(=O)O1 | -5.31% (active) |
| Nc1ncc(-c2ccc3ncnc(N4CCc5cc(F)c(Cl)cc54)c3c2)cc1C(F)(F)F | 21.5% |
| C#CCn1c(-c2cc(OC)c(OC)cc2Br)nc(-c2ccccc2)c1-c1ccccc1 | 24.5% |
| N/C(=N\C(N)=N\c1nc2ccccc2s1)c1ccnc(Br)c1 | 2.51% (active) |
| CCOC(=O)C(C(=O)OCC)C1CCCCC1 | 105% |
| CCCCCCCCn1cc(C2=C(c3coc4ccc(OC)cc34)C(=O)NC2=O)c2ccccc21 | 133% |
| COc1ccccc1NS(=O)(=O)c1cccc(C(=O)Nc2ccc(Br)cc2)c1 | 29.4% |
| O=C(O)c1ccc(NCc2cn(-c3ccc(C(F)(F)F)cc3)nc2-c2ccc(C(=O)O)cc2)cc1 | 104% |
| O=C(O)C(c1ccccc1)N1C(=O)CSC1=S (stereo not given) | 129% |
| O=C(N/N=C/[C@H](O)[C@@H](O)[C@@H](O)[C@H](O)CO)c1ccc(NC(=O)c2cccnc2)cc1 | 101% |
| COc1cc(C(=O)/C=C/c2c(C(F)(F)F)nc3sccn23)cc(OC)c1OC | -20% (active) |
| COc1ccc(Cn2cc3c(c2-c2ccccc2)CCc2cnoc2-3)cc1N | -19.8% (active) |
| O=C(C1=Cc2cc3ccccc3n2Cc2cnnn21)c1ccc(F)cc1 | 98% |
| CCn1c(=S)[nH]c2c(=O)n(C)c(=O)n(C)c21 | 100% |
| C=C1C(=O)O[C@H]2[C@H]1CC/C(COC(=O)/C=C\C(=O)NCc1ccc(Cn3c(=O)sn(-c4ccc(C#N)cc4)c3=O)cc1)=C\CC[C@@]1(C)O[C@@H]21 | -40.3% (active) |
| CCCC1CCCCN1C(=O)OCC(C)C (stereo not given) | 107% |
| C[C@H](CCC[C@H](C)OS(=O)(=O)c1ccccc1)OS(=O)(=O)c1ccccc1 | 119% |
| COc1ccc(C2CC(c3cccs3)=NN2c2ccc(S(=O)(=O)NC(=O)NCc3cccc(OC)c3)cc2)cc1 (stereo not given) | 103% |
| Nc1n[nH]c2cccc(C#Cc3cccc(NC(=O)c4ccc(N5CCOCC5)c(C(F)(F)F)c4)c3)c12 | 2.04% (active) |
